# Laboratory results from PubChem BioAssay (NCATS).
# Active and inactive are the calls of the source. The call rests on the fitted dose curve; in most records, active means well fitted activation curve with a large enough effect; inconclusive means small, poorly fitted or top-dose-only effect; inactive means no such curve, though single readings can be large or run the other way.
# Biological target: Parathyroid hormone/parathyroid hormone-related peptide receptor (Homo sapiens) (UniProt Q03431)
# Test: qHTS for PTHR1 Agonists: Optimization Screen against the NCGC LOPAC library (AID 1347079); on activation: 0% is about no effect
# Conditions: HEK293 GP2 PTHR1 GloSensor cAMP luminescence, 1 h; series mostly up to 57.1 µM; activation: at the top concentration
# Source text: The goal of the proposed studies is to discover new compounds that act as potent agonists on the parathyroid hormone receptor type-1 (PTHR1). The PTHR1 plays critical roles in maintaining blood calcium and phosphate levels, as well as in controlling bone remodeling. PTHR1 agonists could thus be useful for treating diseases such as hypoparathyroidism and osteoporosis. In the former disease, an agonist drug would help maintain normal blood calcium and phosphate levels under conditions of parathyroid hormone deficiency. In the latter disease, an agonist drug would stimulate new bone formation and thus reduce the risk of fracture, under conditions of bone fragility, as occurs in aging. We performed an optimization assay of the quantitative high-throughput screening (qHTS) for the parathyroid hormone receptor type-1 (PTHR1) against the NCGC LOPAC library collection of […] compounds using a unique HEK-293-derived cell line (GP2) that expresses the PTHR1 and a GloSensor cAMP reporter construct. Increase in signal (activation / agonist) is the desired outcome for compounds of interest. NIH Chemical Genomics Center [NCGC] NIH Molecular Libraries Probe Production Centers Network [MLPCN] MLPCN Grant: P01 DK011794 Assay Submitter (PI): Thomas Gardella PhD, Massachusetts General Hospital
# Reagents / Controls: M-PTH (1-15) peptide hormone fragments was provided by the assay provider and was used as a control. Column 1 was treated with M-PTH titration (1:2 dilution) beginning with a final concentration of 10uM. Column 2 was treated with M-PTH final concentration of 10uM. Columns 3 and 4 were treated with DMSO only to assess background and noise signal. Assay Steps: Four microLiter of cells suspension was dispensed in a 1536-well assay plate at a final density of 3000 cells/well. The plates were incubated overnight, after which 4uL of 0.5mM of BloTium Luciferin plus 0.5mM IBMX was added. Next, the plate was incubated at 37C for 1hr before 23nL of compound (at various final concentrations from 40uM to 0.32uM) and control were added using a 1536-well array Kalypsys pin-tool. The treated plates were again incubated at 37C for another hour. Luminescence signal was obtained using the PerkinElmer ViewLux plate reader after 15min or room temperature incubation.
# Potency means the concentration at half of the fitted maximal effect.
# Sequence of Parathyroid hormone/parathyroid hormone-related peptide receptor (Homo sapiens) (Q03431 whole entry, looked up): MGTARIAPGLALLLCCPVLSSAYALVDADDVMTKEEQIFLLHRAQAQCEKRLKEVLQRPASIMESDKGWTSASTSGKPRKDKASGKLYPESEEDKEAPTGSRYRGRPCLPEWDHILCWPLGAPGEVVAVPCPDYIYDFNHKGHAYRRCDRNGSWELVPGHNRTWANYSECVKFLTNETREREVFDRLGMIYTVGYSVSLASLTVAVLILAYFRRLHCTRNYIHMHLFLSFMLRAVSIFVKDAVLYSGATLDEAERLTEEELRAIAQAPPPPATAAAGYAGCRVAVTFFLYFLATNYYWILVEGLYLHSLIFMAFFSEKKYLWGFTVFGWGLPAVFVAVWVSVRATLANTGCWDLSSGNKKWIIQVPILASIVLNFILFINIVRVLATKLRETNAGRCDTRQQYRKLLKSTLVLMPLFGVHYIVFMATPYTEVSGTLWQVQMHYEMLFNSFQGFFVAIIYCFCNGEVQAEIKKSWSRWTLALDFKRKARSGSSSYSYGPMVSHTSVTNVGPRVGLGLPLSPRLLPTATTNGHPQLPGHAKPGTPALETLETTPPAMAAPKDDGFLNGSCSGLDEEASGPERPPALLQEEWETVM
SMILES,activation,Potency
CN(C)CCCc1cc(C(=O)Nc2ccc(-c3ccncc3)cc2)ccc1O,-6.63% (inactive),
CCCCCCCC/C=C\CCCCCCCC(=O)NCCc1ccc(O)c(O)c1,-8.68% (inactive),
CCCCOC(=O)NS(=O)(=O)c1sc(CC(C)C)cc1-c1ccc(Cn2c(CC)nc3c(C)cc(C)nc32)cc1,-7.59% (inactive),
CCCCCC(O)CCCC(=O)O (stereo not given),25.5% (inactive),
NCC(O)C1CCCCCCC1 (stereo not given),4.58% (inactive),
COC(=O)C1=C(C)NC(C)=C([N+](=O)[O-])C1c1ccccc1C(F)(F)F (stereo not given),-20.1% (inactive),
O=C(O)[C@H]1NCCC[C@H]1C(=O)O,38% (inactive),
C=CCN1CCc2c(cc(O)c(O)c2Cl)C(c2ccccc2)C1 (stereo not given),7.54% (inactive),
CC(N)=NCCCC[C@@H](N)C(=O)O,6.15% (inactive),
CC(C)(CO)Cc1cc(C(C)(C)C)c(O)c(C(C)(C)C)c1,40.8% (inactive),
CCC1(O)CC2CN(CCc3c([nH]c4ccccc34)[C@@](C(=O)OC)(c3cc4c(cc3OC)N(C=O)C3[C@]45CCN4CC=C[C@@](CC)([C@@H](OC(C)=O)[C@]3(O)C(=O)OC)[C@H]45)C2)C1 (stereo not given in full),47.6% (inactive),
C[C@H](NC(=O)/C(C#N)=C/c1ccc(O)c(O)c1)c1ccccc1,47.8% (inactive),
O=C1OC(=O)C2C3CCC(O3)C12 (stereo not given),3.18% (inactive),
CN1CCN(c2nc3cc(C(F)(F)F)ccc3n3cccc23)CC1,5.28% (inactive),
NC/C=C\C(=O)O,-13.8% (inactive),
O=c1onc2n1-c1cc(Br)ccc1OC2,-16.1% (inactive),
CC(C)Cn1c(=O)n(C)c(=O)c2[nH]cnc21,,4.23 µM (active)
Cc1nc2n(c(=O)c1CCN1CCC(c3noc4cc(F)ccc34)CC1)CCCC2O (stereo not given),12.8% (inactive),
CC1=C(/C=C/C(C)=C/C=C/C(C)=C\C(=O)O)C(C)(C)CCC1,-5.71% (inactive),
COc1ccccc1N1CCN(CCCCN2C(=O)c3ccccc3C2=O)CC1,44.4% (inactive),

SMILES,activation,Potency
COc1cccc(OC)c1OCCNCC1CSc2ccccc2O1 (stereo not given),-21.5% (inactive),
CCCN(CCc1ccccc1)C1CCc2c(O)cccc2C1 (stereo not given),-30.2% (inactive),
COc1ccc(CCN(C)CCc2ccc(OC)c(OC)c2)cc1OC,3.92% (inactive),
COc1ccc(-c2ccc(N)[n+](CCCC(=O)O)n2)cc1,-8.68% (inactive),
Cc1ccccc1/C=C/C1=NCCN1,-13.4% (inactive),
CC[C@@H]1Cc2cc(O)ccc2C2=C1c1ccc(O)cc1C[C@H]2CC,-27.3% (inactive),
c1ccc(C(NCCNC(c2ccccc2)c2ccccc2)c2ccccc2)cc1,-21.5% (inactive),
N#CC(C#N)=C(N)/C(C#N)=C/c1ccc(O)cc1,-0.654% (inactive),
CC(=O)C(C)=O,-20.8% (inactive),
O=C(O)c1ccccc1Nc1ccccc1,16.1% (inactive),
CCN(CC)CCOC(=O)c1cc(Cl)c(N)cc1OC,3.92% (inactive),
O=c1oc(Cl)c(Cl)c2ccccc12,-14.7% (inactive),
CCCn1c(=O)c2[nH]c(-c3ccc(S(=O)(=O)O)cc3)nc2n(CCC)c1=O,-31.7% (inactive),
CCN(c1nc(N)c(C(=O)N=C(N)N)nc1Cl)C(C)C,-17% (inactive),
N[C@@H](Cc1c[nH]c2ccccc12)C(=O)O,-24.3% (inactive),
Cn1c(=O)c2[nH]c(C3CCCC3)nc2n(C)c1=O,-6.15% (inactive),
CN[C@H](CC(=O)O)C(=O)O,-44.1% (inactive),
O=c1onc2cnc3ccccc3n12,17.7% (inactive),
NCCS(=O)O,-23.4% (inactive),
CCCCCCCCCCC(C)(C)C(=O)Nc1c(OC)cc(OC)cc1OC,-9.29% (inactive),
